D1 agonist = activates the human D1 dopamine receptor. P21728. HEK293 T-REx D1 cells, calcium flux, agonist mode. activation, % at 2 µM. actives 1% (n = 360,000). AID 504660; in the data active means activation above about 30%; further: 0% is about no effect
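Inducible HEK293 T-REx D1 cells, force-coupled to calcium signalling, were plated at 4000 cells/well with tetracycline and held overnight at 30 C. After no-wash calcium dye loading, compound-evoked calcium rise over 180 s flagged agonists.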
D3 ag = D3 dopamine receptor (human) agonism; P35462; D3R DiscoveRx beta-arrestin cells, luminescence, 90 min; max activation, %; actives 0.58% (n = 410,000); AID 652048; in the data active means max activation above about 30%; further: 0% is about no effect
Target sequence (P35462 whole entry, looked up): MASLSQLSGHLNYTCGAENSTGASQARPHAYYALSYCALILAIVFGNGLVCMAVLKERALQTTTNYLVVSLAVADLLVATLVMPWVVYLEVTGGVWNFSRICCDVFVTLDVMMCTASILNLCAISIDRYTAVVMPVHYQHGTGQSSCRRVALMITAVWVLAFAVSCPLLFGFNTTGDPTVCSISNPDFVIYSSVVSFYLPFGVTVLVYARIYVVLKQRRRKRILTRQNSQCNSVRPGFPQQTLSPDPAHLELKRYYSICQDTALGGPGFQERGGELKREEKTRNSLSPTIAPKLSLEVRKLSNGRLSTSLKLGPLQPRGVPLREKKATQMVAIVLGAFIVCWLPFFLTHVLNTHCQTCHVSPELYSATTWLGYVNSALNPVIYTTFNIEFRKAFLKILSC
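Agonist mode: compounds and dopamine controls were applied to plated cells for 90 min at 37 degrees C after an overnight attachment at 1500 cells/well. Luminescent read-out followed 30 - 60 minutes at room temperature with DiscoveRx detection reagent.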
DRD3 antagonist = blocks the human D3 dopamine receptor | max response, negative = inhibition, % | AID 652054 | actives 2.5% (n = 360,000) | P35462 | D3R cells, DiscoveRx beta-arrestin luminescence, antagonist mode; active compounds read low; in the data active means max response below about -50%; inconclusive means no clear call, values can overlap the other calls; further: on the % scale 0 is the no-effect control and ±100 the full control effect
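Cells expressing the human receptor were seeded at 1500 cells/well, incubated overnight at 37 degrees C in 5% CO2, then exposed to library compounds with dopamine controls for 90 minutes at 37 degrees C before luminescent detection.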
D1 antagonist = human D1 dopamine receptor antagonism; activity change, negative = inhibition, % at 10 µM; P21728; AID 504652; HEK293 TREx D1 cells, calcium flux, dopamine EC80; active compounds read low; actives 3.2% (n = 360,000); in the data active means activity change below about -30%; further: on the % scale 0 is the no-effect control and ±100 the full control effect
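Tetracycline-induced HEK293 T-REx cells with force-coupled D1 receptor were loaded with a no-wash calcium dye. Compound was added after a 10 s baseline and read kinetically for 180 s; EC80 dopamine was then added and calcium flux followed another 180 s.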
D1 potentiator = enhances dopamine response at the human D1 receptor | potentiation, % at 10 µM | actives 0.036% (n = 360,000) | HEK293 TREx D1 cells, calcium flux, dopamine EC20 potentiation | P21728; in the data active means potentiation above about 30%; further: 0% is about no effect
* hit, by the source's call; ? = inconclusive; . = no result given. In the library only some 6.1% were active in any assay of this set; here they are far more common.

SMILES | D1 agonist | D3 ag | DRD3 antagonist | D1 antagonist | D1 potentiator
Cc1ccc2c(c1)c(=O)c1ccccc1n2CCCC(=O)Nc1ccc(C)c(F)c1 | 7 | 0 | . | -48* | -2
CC(=O)Nc1ccc(OCC(O)Cn2cccn2)cc1 (centres undefined) | 1 | 2 | -28 | -35* | 3
Cc1ccccc1C(=O)Nc1ccc2nc(SCC(=O)N3CCc4ccccc43)sc2c1 | 7 | -5 | . | 1 | -2
CC(=O)c1c(C)oc2c1C(=O)c1ccccc1C2=O | 1 | -17 | -17 | 1 | -2
CN(C)c1ccc(/C=C/c2ccc3ccccc3n2)cc1 | 139* | -1 | 13 | -5 | 2
CCOC(=O)C1CCN(c2ncnc3c2cnn3-c2ccc(OC)cc2)CC1 | 2 | 33* | 17 | 8 | -7
CCCOc1ccc(C(=O)Nc2cccc(-c3nc4ccccc4[nH]3)c2)cc1 | 0 | -2 | . | -2 | -2
CCCOc1ccc(C2C(=O)N(C3CCCCC3)CC(=O)N2CCC2=CCCCC2)cc1OC (centres undefined) | -5 | -19 | . | -1 | 0
CN(C)/C=C/C(=O)c1ccc(Cl)cc1 | 8 | -9 | -7 | -86* | -2
CCCc1cc(F)c(S(=O)(=O)N2CCN(S(=O)(=O)c3ccc4c(c3)OCCO4)CC2)cc1F | 4 | . | . | 6 | 6
O=C(Cc1csc2nc(-c3ccccc3)cn12)NCc1ccc(F)cc1 | 5 | 0 | . | -22 | -1
C=CCn1c(SCc2ccc(C#N)cc2)nnc1-c1cccc(Cl)c1 | -4 | -3 | 0 | -39* | -3
COc1ccc(Cl)cc1NC(=O)C(OC)c1ccccc1 (centres undefined) | 8 | 5 | -4 | -18 | 1
O=C1S/C(=C\c2ccc(N3CCOCC3)o2)C(=O)N1c1ccccc1 | 159* | -4 | -17 | 26 | 7
CCCCOc1ccc(Br)cc1/C(C)=N/NC1=NCCN1 | 6 | -22 | -26 | -11 | -9
O=C(NCc1ccco1)C1CCCN(c2nnc(-n3cccc3)s2)C1 (centres undefined) | 2 | 3 | -9 | -39* | -1
CC(/C=N/NC(=O)c1cc(C(C)(C)C)[nH]n1)=C\c1ccccc1 | 0 | -3 | -54* | 8 | 2
CC(=O)N1c2ccc(S(=O)(=O)N3CCC(C(=O)Nc4cccc(C(F)(F)F)c4)CC3)cc2CC1C (centres undefined) | 3 | -6 | -3 | -34* | -4
COc1ccccc1CNc1ccc(-c2nc(-c3ccncc3)no2)cc1[N+](=O)[O-] | 7 | -17 | . | 15 | -1
CC1CCCN(CCCNC(=O)c2ccc(NC(=O)C3=CSCCO3)cc2)C1 (centres undefined) | 3 | -13 | 10 | -6 | 10
Cc1ccc(-c2onc(C)c2C)cc1S(=O)(=O)NCc1ccc(N(C)C)cc1 | 4 | 1 | . | -32* | -5
Cc1c2cnn(CC(=O)NC(C)C)c(=O)c2c(C)n1Cc1cccc(Cl)c1 | 11 | 1 | . | -55* | -2
O=C(Nc1ccccc1F)c1nc(SCc2ccccc2F)ncc1Cl | 12 | -7 | . | 2 | 1
COCc1nn2c(N)c(-c3ccccc3)cnc2c1-c1ccccc1 | 2 | 4 | 1 | -35* | -7
Nc1nnc(SCC(=O)OCC(=O)c2ccccc2Br)s1 | 1 | -27 | -58* | -3 | 4
SMILES | D1 agonist | D3 ag | DRD3 antagonist | D1 antagonist | D1 potentiator
Cc1c(Cl)cccc1NC(=O)NCCOCCn1c(=O)oc2ccccc21 | 0 | -12 | . | -1 | 4
CCNC(=S)NNC(=O)c1cc(-c2cc(C)ccc2C)nc2ccccc12 | 2 | 3 | 23 | -31* | -3
COc1ccccc1N(CC(=O)NC(C)(C)C)C(=O)CCC(=O)Nc1nccs1 | 0 | 4 | 14 | 3 | -8
CCOc1ccc(-n2c(=O)c3c4c(sc3n(Cc3cccc(Cl)c3)c2=O)CCCC4)cc1 | 2 | 2 | . | -20 | 0
CCN(CC)CCCn1c2c(c(SCC(=O)Nc3cc(C)cc(C)c3)nc1=O)CCC2 | . | -7 | -10 | . | .
Cc1nc2ccc(NC(=O)c3ccc4ccccc4n3)cc2s1 | 6 | 5 | 8 | 0 | 0
COc1ccc(-c2nc(Cn3c(SCc4ccc(C)cc4)nc4cccnc43)c(C)o2)cc1OC | 7 | -9 | . | 0 | 3
CC(OC(=O)c1ccccc1C(=O)N(C)C1CCCCC1)C(=O)NC1(C#N)CCCCC1 (centres undefined) | 1 | -1 | -15 | 21 | -5
CC1CC(C)CN(C(=O)COC(=O)COc2ccc(C#N)cc2)C1 (centres undefined) | . | 5 | -11 | . | .
COc1ccc(NC(=O)Nc2cccc(C(F)(F)F)c2)cn1 | 18 | -6 | -6 | -30* | 5
O=C(c1ccc2c(c1)N(Cc1cccc(Cl)c1)C(=O)c1ccccc1S2)N1CCOCC1 | 10 | -15 | . | 20 | -3
Clc1ccc(CNCCCSc2ncccn2)cc1 | 3 | -20 | -78* | 2 | -4
CCc1ccc(NC(=O)CCc2c(C)n(C)c3cc(-c4ccccc4C)nn3c2=O)cc1 | 1 | 10 | . | 28 | -3
COc1ccc(C2CC(=O)c3c([nH]c(C(=O)OCCOc4ccccc4)c3C)C2)cc1OC (centres undefined) | 11 | 8 | . | -12 | -4
COc1ccc(C2=NS(=O)(=O)N(C)C(C(=O)Nc3ccc4c(c3)OCO4)=C2)cc1 | 9 | -10 | -103* | -23 | -6
C=CCN=c1scc(-c2ccco2)n1/N=C/c1ccc(O)c(O)c1O | 1 | 184* | 47 | -8 | 1
O=C(/C=C/c1cc([N+](=O)[O-])ccc1OC(F)F)Nc1cccc2ccccc12 | 1 | -1 | 5 | 2 | 0
CCOC(=O)C1CCCN(CCC(=O)Nc2ccc(C)cc2)C1 (centres undefined) | 2 | -7 | -71* | -25 | 0
O=C(C[C@H]1C/C=C\CC[C@@H](Cc2ccc(F)cc2)C(=O)O[C@H](c2ccccc2)CNC1=O)N[C@H](CO)Cc1ccccc1 | . | -2 | -3 | . | .
COC(=O)C1=C(C(=O)OC)[C@]2([C@H]3CCCCN[C@@H](Cc4ccccc4)C(=O)N3Cc3ccccc3)C=C[C@H]1O2 | . | -6 | -13 | . | .
Cc1ccc(SCCNC(=O)c2ccccc2F)cc1 | -3 | -6 | -1 | 3 | -1
CCS(=O)(=O)c1ncc(Cl)c(C(=O)Nc2ccccc2OC)n1 | 5 | -10 | -64* | -25 | -2
O=C(O)CN(CC(=O)O)CC1=CC2C(=CC1=O)Oc1cc(O)c(CN(CC(=O)O)CC(=O)O)cc1C21OC(=O)c2ccccc21 (centres undefined) | . | 2 | . | . | .
CC(=O)N1CCN(S(=O)(=O)c2cccc(C(=O)OCc3ccc(C(C)(C)C)cc3)c2)CC1 | 20 | 9 | 15 | -3 | -3
COc1cc(NC(=O)C(OC(=O)CNC(=O)c2ccccc2)c2ccccc2)cc(C(F)(F)F)c1 (centres undefined) | 7 | . | . | -8 | 4
CC1CCN(C(=O)c2ncn(C)c2C(=O)N2CCC(C)CC2)CC1 | . | 13 | -51* | . | .
CCOC(=O)c1ccc(NC(=O)c2nc(SC(C)C)ncc2Cl)cc1 | -1 | -4 | . | 7 | 2
Cc1ccc(CN=Cc2[nH]c3ccc(Br)c(Cl)c3c2O)cc1 | 10 | -26 | -101* | -3 | -6

Bioassay records from PubChem BioAssay.
